In PubChem BioAssay AID1159580 (chemical genetic matrix, 2015):
About 2,000 (36%) of roughly 5,500 compounds were called active. About 18% were inconclusive and are not listed. No stated cut-off is given here; in the data, active means normalized growth mostly below about 0.91 (no sharp cut-off); inconclusive means no clear call, values can overlap the other calls; inactive means mostly above about 0.92. Some of the results follow.

Test: chemical genetic growth profiling, strain panel (AID 1159580);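 further: tested at 20 µM; growth read once vehicle control cultures reached saturation at 30 °C; 1 = growth at the plate median or of vehicle wells; lower values mean less growth of the strain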
Details: growth OD

Measured: normalized growth

OC[C@@H](O)[C@@H](O[C@@H]1O[C@H](CO)[C@@H](O)[C@H](O)[C@H]1O)[C@H](O)[C@@H](O)CO
inactive: S. cerevisiae deletion strains, locus YJR075W, strain HOC1, active compounds read low 1.01 | S. cerevisiae deletion strains, locus YKL009W, strain mrt4, active compounds read low 1.02 | S. cerevisiae deletion strains, locus YKL068W, active compounds read low 0.999 | S. cerevisiae deletion strains, locus YKL085W, strain MDH1 (second series), active compounds read low 0.998 | S. cerevisiae deletion strains, locus YKL085W, strain MDH1, active compounds read low 0.998 | S. cerevisiae deletion strains, locus YKL160W, strain elf1, active compounds read low 1.02 | S. cerevisiae deletion strains, locus YKL190W, strain CNB1, active compounds read low 1 | S. cerevisiae deletion strains, locus YKR001C, strain vps1, active compounds read low 1.02 | S. cerevisiae deletion strains, locus YKR026C, strain gcn3, active compounds read low 0.991 | S. cerevisiae deletion strains, locus YKR091W, strain srl3, active compounds read low 0.996 | S. cerevisiae deletion strains, locus YLL001W, strain dnm1, active compounds read low 1.01 | S. cerevisiae deletion strains, locus YLL026W, active compounds read low 0.994 | S. cerevisiae deletion strains, locus YLL041C, strain sdh2, active compounds read low 0.989 | S. cerevisiae deletion strains, locus YLR027C, strain aat2, active compounds read low 0.997 | S. cerevisiae deletion strains, locus YLR039C, strain RIC1, active compounds read low 1.06 | S. cerevisiae deletion strains, locus YLR058C, strain SHM2, active compounds read low 1.01 | S. cerevisiae deletion strains, locus YLR102C, strain apc9, active compounds read low 1.01 | S. cerevisiae deletion strains, locus YLR113W, strain HOG1, active compounds read low 0.99 | S. cerevisiae deletion strains, locus YLR221C, strain rsa3, active compounds read low 1.04 | S. cerevisiae deletion strains, locus YLR258W, strain gsy2, active compounds read low 1 | S. cerevisiae deletion strains, locus YLR262C, strain YPT6 (second series), active compounds read low 1.01 | S. cerevisiae deletion strains, locus YLR262C, strain YPT6, active compounds read low 1.05 | S. cerevisiae deletion strains, locus YLR268W, strain sec22, active compounds read low 0.999 | S. cerevisiae deletion strains, locus YLR320W, strain mms22, active compounds read low 1.04 | S. cerevisiae deletion strains, locus YLR330W, strain CHS5, active compounds read low 1.01 | S. cerevisiae deletion strains, locus YLR342W, strain FKS1 (second series), active compounds read low 1.12 | S. cerevisiae deletion strains, locus YLR342W, strain FKS1, active compounds read low 0.974 | S. cerevisiae deletion strains, locus YLR357W, strain rsc2, active compounds read low 0.958 | S. cerevisiae deletion strains, locus YLR370C, strain arc18, active compounds read low 0.996 | S. cerevisiae deletion strains, locus YLR371W, strain rom2, active compounds read low 1.01 | S. cerevisiae deletion strains, locus YLR384C, strain iki3, active compounds read low 0.999 | S. cerevisiae deletion strains, locus YLR418C, strain cdc73, active compounds read low 0.974 | S. cerevisiae deletion strains, locus YML016C, strain PPZ1, active compounds read low 1.01 | S. cerevisiae deletion strains, locus YML032C, strain rad52, active compounds read low 1.05 | S. cerevisiae deletion strains, locus YML120C, strain ndi1, active compounds read low 0.985 | S. cerevisiae deletion strains, locus YML124C, strain tub3, active compounds read low 1.01 | S. cerevisiae deletion strains, locus YMR058W, strain fet3, active compounds read low 0.99 | S. cerevisiae deletion strains, locus YMR078C, strain ctf18, active compounds read low 1.02 | S. cerevisiae deletion strains, locus YMR125W, strain sto1, active compounds read low 0.938 | S. cerevisiae deletion strains, locus YMR129W, active compounds read low 0.992 | S. cerevisiae deletion strains, locus YMR205C, strain PFK2, active compounds read low 1.03 | S. cerevisiae deletion strains, locus YMR223W, strain ubp8, active compounds read low 1.06 | S. cerevisiae deletion strains, locus YMR231W, strain pep5, active compounds read low 0.983 | S. cerevisiae deletion strains, locus YMR263W, strain SAP30, active compounds read low 1.02 | S. cerevisiae deletion strains, locus YMR307W, strain GAS1, active compounds read low 1.1 | S. cerevisiae deletion strains, locus YNL067W, strain RPL9B, active compounds read low 0.998 | S. cerevisiae deletion strains, locus YNL071W, strain lat1, active compounds read low 0.986 | S. cerevisiae deletion strains, locus YNL128W, strain TEP1, active compounds read low 0.985 | S. cerevisiae deletion strains, locus YNL153C, strain GIM3, active compounds read low 1 | S. cerevisiae deletion strains, locus YNL183C, strain NPR1, active compounds read low 0.982 | S. cerevisiae deletion strains, locus YNL209W, strain ssb2, active compounds read low 0.999 | S. cerevisiae deletion strains, locus YNL233W, strain BNI4, active compounds read low 1.02 | S. cerevisiae deletion strains, locus YNL248C, strain rpa49, active compounds read low 0.976 | S. cerevisiae deletion strains, locus YNL250W, strain rad50, active compounds read low 1.02 | S. cerevisiae deletion strains, locus YNL271C, strain bni1, active compounds read low 1.03 | S. cerevisiae deletion strains, locus YNL298W, strain CLA4, active compounds read low 1.02 | S. cerevisiae deletion strains, locus YNL307C, strain MCK1, active compounds read low 1.03 | S. cerevisiae deletion strains, locus YNL322C, strain KRE1 (second series), active compounds read low 0.991 | S. cerevisiae deletion strains, locus YNL322C, strain KRE1, active compounds read low 1.01 | S. cerevisiae deletion strains, locus YNR049C, strain mso1, active compounds read low 0.993 | S. cerevisiae deletion strains, locus YNR052C, strain pop2, active compounds read low 1.01 | S. cerevisiae deletion strains, locus YOL006C, strain TOP1, active compounds read low 1.07 | S. cerevisiae deletion strains, locus YOL012C, strain htz1 1.19 | S. cerevisiae deletion strains, locus YOL147C, strain pex11, active compounds read low 1.01 | S. cerevisiae deletion strains, locus YOR001W, strain rrp6, active compounds read low 0.968 | S. cerevisiae deletion strains, locus YOR061W, strain CKA2, active compounds read low 1.02 | S. cerevisiae deletion strains, locus YOR069W, strain VPS5, active compounds read low 1.01 | S. cerevisiae deletion strains, locus YOR070C, strain gyp1, active compounds read low 0.994 | S. cerevisiae deletion strains, locus YOR080W, strain dia2, active compounds read low 0.995 | S. cerevisiae deletion strains, locus YOR083W, strain WHI5, active compounds read low 1.03 | S. cerevisiae deletion strains, locus YOR106W, strain vam3, active compounds read low 0.998 | S. cerevisiae deletion strains, locus YOR136W, strain idh2, active compounds read low 1.02 | S. cerevisiae deletion strains, locus YOR144C, strain elg1, active compounds read low 1 | S. cerevisiae deletion strains, locus YOR184W, strain ser1, active compounds read low 1.08 | S. cerevisiae deletion strains, locus YOR231W, strain MKK1, active compounds read low 1 | S. cerevisiae deletion strains, locus YOR265W, strain rbl2, active compounds read low 1 | S. cerevisiae deletion strains, locus YOR270C, strain vph1, active compounds read low 0.956 | S. cerevisiae deletion strains, locus YOR290C, strain snf2, active compounds read low 1 | S. cerevisiae deletion strains, locus YOR316C, strain cot1, active compounds read low 1.01 | S. cerevisiae deletion strains, locus YPL051W, strain arl3, active compounds read low 1.02 | S. cerevisiae deletion strains, locus YPL055C, strain LGE1, active compounds read low 0.991 | S. cerevisiae deletion strains, locus YPL078C, strain atp4, active compounds read low 1 | S. cerevisiae deletion strains, locus YPL106C, strain sse1, active compounds read low 1.01 | S. cerevisiae deletion strains, locus YPL240C, strain hsp82, active compounds read low 0.997 | S. cerevisiae deletion strains, locus YPL241C, strain CIN2, active compounds read low 1.01 | S. cerevisiae deletion strains, locus YPL256C, strain CLN2, active compounds read low 0.985 | S. cerevisiae deletion strains, locus YPR119W, strain clb2, active compounds read low 1 | S. cerevisiae deletion strains, locus YPR141C, strain kar3, active compounds read low 1.02 | S. cerevisiae deletion strains, locus YPR163C, strain tif3, active compounds read low 1.01 | S. cerevisiae deletion strains, locus YPR167C, strain met16, active compounds read low 1 | S. cerevisiae deletion strains, strain wtn01, active compounds read low 0.992 | S. cerevisiae strains, strain wild type, active compounds read low 1.02
